PubChem BioAssay (NCATS)
Results filed as inconclusive are left out. Entries that show only a call come without a potency. Values without a mark were called inactive. Active and inactive are the calls of the source. Calls come from the whole dose curve; as a rule, active = well fitted curve in the direction sought with a large enough effect; inconclusive = small, poorly fitted or top-dose-only effect, or another doubt; inactive = no such curve, though single readings can be large; an effect the other way counts as inactive or inconclusive.

tested on: not listed separately; assay: Primary qHTS for inhibitors of La Crosse Virus (LACV) - induced cell death in SH-SY5Y cells (AID 1508616); conditions: SH-SY5Y LACV cytopathicity rescue, ATP luminescence, 6 d; series mostly up to 4.29 µM;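 note: higher means more rescue of cells from virus-induced death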
Method in brief: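 SH-SY5Y, 6000 cells/well; cpd via pin tool in DMSO; LACV 0.01 MOI; 6 d 37C 5% CO2; ATPLite, 5 min RT; luminescence normalized to ±virus DMSO controls.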
Note: top concentration of the series differs between compounds.

Row | Structure (SMILES) | Potency | activity change
1 | C=C1C(=C/C=C2\CCC[C@]3(C)[C@@H]([C@H](C)/C=C/[C@@H](O)C4CC4)CC[C@@H]23)C[C@@H](O)C[C@@H]1O | inactive | 
2 | CCN(CC)CCNC(=O)COc1ccc(Cl)cc1 | inactive | 
3 | COC(=O)CCc1ccc(OCC(O)CNC(C)C)cc1 (configuration not stated) | inactive | 
4 | CC(=O)O[C@]1(C(C)=O)CC[C@H]2[C@@H]3C[C@H](C)C4=CC(=O)CC[C@]4(C)[C@H]3CC[C@@]21C | inactive | 
5 | CC1(C)OC[C@@H](COC(=O)CCc2ccc(OC[C@@H](O)CNCCNC(=O)N3CCOCC3)cc2)O1 | inactive | 
6 | O=C(Nc1ccc(Oc2ccc(Cl)cc2)c(Cl)c1)c1cc(I)cc(I)c1O | inactive | 
7 | COc1ccc(CCN2CCC(Nc3nc4ccccc4n3Cc3ccc(F)cc3)CC2)cc1 | inactive | 
8 | CC1(C)O[C@@H]2C[C@H]3[C@@H]4C[C@H](F)C5=CC(=O)C=C[C@]5(C)[C@H]4[C@@H](O)C[C@]3(C)[C@]2(C(=O)CO)O1 | inactive | 
9 | COc1cc2c(cc1OC)[C@@H]1CC(=O)[C@@H](CC(C)C)CN1CC2 | inactive | 
10 | C[C@@H]1C[C@H]2[C@@H]3C[C@H](F)C4=CC(=O)C(Cl)=C[C@]4(C)[C@@]3(F)[C@@H](O)C[C@]2(C)[C@@]1(O)C(=O)CO | inactive | 
11 | OC[C@@H](O)[C@@H](O[C@@H]1O[C@H](CO)[C@H](O)[C@H](O)[C@H]1O)[C@H](O)[C@@H](O)CO | inactive | 
12 | Cc1ccnc(NS(=O)(=O)c2ccc(N)cc2)n1 | inactive | 
13 | O=C(COc1ccc(Cl)cc1)N1CCN(Cc2ccc3c(c2)OCO3)CC1 | inactive | 
14 | CC(=O)N/N=C/c1ccc([N+](=O)[O-])o1 | inactive | 
15 | C/C=C/c1ccc(OC)cc1 | inactive | 
16 | CC(=O)Oc1ccc2c(c1)CC[C@@H]1[C@@H]2CC[C@]2(C)[C@@H](O)CC[C@@H]12 | inactive | 
17 | OC[C@H]1O[C@@H](n2cnc3c(=S)nc[nH]c32)[C@H](O)[C@@H]1O | inactive | 
18 | COc1ccc(/C=C/C(=O)c2ccc(OC)cc2OC)cc1 | inactive | 

Row | Structure (SMILES) | Potency | activity change
19 | Nc1ccn([C@@H]2O[C@H](CO)[C@@H](O)C2(F)F)c(=O)n1 | inactive | 
20 | CCCCCCCCCCOCC(O)CN (configuration not stated) | inactive | 
21 | C[C@]12CC[C@H]3[C@@H](CCC4=CC(=O)CC[C@@]43C)[C@@H]1CC[C@@H]2C(=O)CO | inactive | 
22 | CC(=O)Oc1ccc(C(=C2CCCCC2)c2ccc(OC(C)=O)cc2)cc1 | inactive | 
23 | CC(O)C(=O)O (configuration not stated) | inactive | 
24 | C[C@H](CCC(=O)O)[C@H]1CC[C@H]2[C@@H]3C(=O)C[C@@H]4CC(=O)CC[C@]4(C)[C@H]3CC(=O)[C@]12C | inactive | 
25 | CCOc1ccc(NC(=O)CC(C)O)cc1 (configuration not stated) | inactive | 
26 | CCCCCC=CCC=CCCCCCCCC(=O)OCC | inactive | 
27 | COc1ccc(C2C(=O)c3ccccc3C2=O)cc1 | inactive | 
28 | CCCCCCCCCCCCCCCC[N+](C)(C)CC | inactive | 
29 | Oc1cc(O)c2c(c1)O[C@H](c1ccc(O)c(O)c1)[C@H](O)C2 | inactive | 
30 | NC(=O)C(=O)N/N=C/c1ccc([N+](=O)[O-])o1 | inactive | 
31 | CCCCCCCCCCCCCCCCCC(=O)OCC(O)CO (configuration not stated) | inactive | 
32 | C[C@]12C=CC(=O)C=C1CC[C@@H]1[C@@H]2[C@@H](O)C[C@@]2(C)[C@H]1CC[C@]2(O)C(=O)CO | inactive | 
33 | CC(=O)OCC(=O)[C@@]1(O)[C@H](C)C[C@H]2[C@@H]3CCC4=CC(=O)C=C[C@]4(C)[C@@]3(F)[C@@H](O)C[C@@]21C | inactive | 
34 | CCN(CC)C(=O)N1CCN(C)CC1 | inactive | 
35 | CCn1cc(C(=O)O)c(=O)c2cnc(N3CCCC3)nc21 |  | -0.143% [at 0.858 µM]
36 | O=C(OCC(O)CO)c1ccccc1Nc1ccnc2cc(Cl)ccc12 (configuration not stated) | inactive | 

molecular target: Calcium and integrin-binding protein 1 (Homo sapiens) (UniProt Q99828); assay: Primary qHTS for Identification of Calcium Integrin Binding Protein 1 (CIB1) Competitor (AID 1508620); conditions: CIB1-GST / FITC-alphaIIb peptide fluorescence polarization; series mostly up to 114 µM;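 note: GST tagged CIB1 binding a fluorescein labelled alphaIIb integrin peptide tracer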
Sequence (Q99828 whole entry, looked up): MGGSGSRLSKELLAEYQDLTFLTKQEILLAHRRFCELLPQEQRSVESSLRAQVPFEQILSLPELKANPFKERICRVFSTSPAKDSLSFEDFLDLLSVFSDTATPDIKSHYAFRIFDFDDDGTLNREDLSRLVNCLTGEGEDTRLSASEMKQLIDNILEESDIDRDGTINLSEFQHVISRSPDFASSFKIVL
Method in brief: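 Fluorescence polarization competition: CIB1-GST (1 uM final) preincubated with compound 15 min at room temperature, then FITC-labeled alphaIIb peptide (100 nM final) added for another 15 min. Polarization read at Ex 480/Em 540.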

Row | Structure (SMILES) | Potency
37 | CCN(CC)CCNC(=O)COc1ccc(Cl)cc1 | inactive
38 | CC(=O)O[C@]1(C(C)=O)CC[C@H]2[C@@H]3C[C@H](C)C4=CC(=O)CC[C@]4(C)[C@H]3CC[C@@]21C | inactive
39 | CC1(C)OC[C@@H](COC(=O)CCc2ccc(OC[C@@H](O)CNCCNC(=O)N3CCOCC3)cc2)O1 | inactive
40 | CC1(C)O[C@@H]2C[C@H]3[C@@H]4C[C@H](F)C5=CC(=O)C=C[C@]5(C)[C@H]4[C@@H](O)C[C@]3(C)[C@]2(C(=O)CO)O1 | inactive
41 | COc1cc2c(cc1OC)[C@@H]1CC(=O)[C@@H](CC(C)C)CN1CC2 | inactive
42 | C[C@@H]1C[C@H]2[C@@H]3C[C@H](F)C4=CC(=O)C(Cl)=C[C@]4(C)[C@@]3(F)[C@@H](O)C[C@]2(C)[C@@]1(O)C(=O)CO | inactive
43 | OC[C@@H](O)[C@@H](O[C@@H]1O[C@H](CO)[C@H](O)[C@H](O)[C@H]1O)[C@H](O)[C@@H](O)CO | inactive
44 | CC(=O)N/N=C/c1ccc([N+](=O)[O-])o1 | inactive
45 | CC(=O)Oc1ccc2c(c1)CC[C@@H]1[C@@H]2CC[C@]2(C)[C@@H](O)CC[C@@H]12 | inactive
46 | OC[C@H]1O[C@@H](n2cnc3c(=S)nc[nH]c32)[C@H](O)[C@@H]1O | inactive
47 | COc1ccc(/C=C/C(=O)c2ccc(OC)cc2OC)cc1 | inactive
48 | Nc1ccn([C@@H]2O[C@H](CO)[C@@H](O)C2(F)F)c(=O)n1 | inactive
49 | CCCCCCCCCCOCC(O)CN (configuration not stated) | inactive
50 | C[C@]12CC[C@H]3[C@@H](CCC4=CC(=O)CC[C@@]43C)[C@@H]1CC[C@@H]2C(=O)CO | inactive
51 | C[C@H](CCC(=O)O)[C@H]1CC[C@H]2[C@@H]3C(=O)C[C@@H]4CC(=O)CC[C@]4(C)[C@H]3CC(=O)[C@]12C | inactive
52 | CCCCCC=CCC=CCCCCCCCC(=O)OCC | inactive
53 | COc1ccc(C2C(=O)c3ccccc3C2=O)cc1 | inactive
54 | Oc1cc(O)c2c(c1)O[C@H](c1ccc(O)c(O)c1)[C@H](O)C2 | inactive
55 | C[C@]12C=CC(=O)C=C1CC[C@@H]1[C@@H]2[C@@H](O)C[C@@]2(C)[C@H]1CC[C@]2(O)C(=O)CO | inactive
56 | CCn1cc(C(=O)O)c(=O)c2cnc(N3CCCC3)nc21 | inactive
57 | O=C(OCC(O)CO)c1ccccc1Nc1ccnc2cc(Cl)ccc12 (configuration not stated) | inactive
